Assay results as given in PubChem BioAssay AID1159580 (chemical genetic matrix, 2015).
In all, about 5,500 compounds went through this assay and about 2,000 (36%) were called active. About 18% were inconclusive and are not listed. No stated cut-off is given here; in the data, active means normalized growth mostly below about 0.91 (no sharp cut-off); inconclusive means no clear call, values can overlap the other calls; inactive means mostly above about 0.92. The list shows a part of the results.

Test: chemical genetic growth profiling, strain panel (AID 1159580);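 further: tested at 20 µM; growth read once vehicle control cultures reached saturation at 30 °C; 1 = growth at the plate median or of vehicle wells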
Conditions: S. cerevisiae deletion strains, growth OD
[1] = locus YDL101C, strain DUN1, stronger effect = lower value
[2] = locus YHR030C, strain SLT2, stronger effect = lower value
[3] = locus YMR307W, strain GAS1, stronger effect = lower value

Measured: normalized growth

CSc1cc(-c2ccncc2)nc(-c2cccs2)c1
inactive: locus YAR019C, strain CDC15, stronger effect = lower value 0.953 | locus YBL105C, strain PKC1, stronger effect = lower value 0.964 | locus YBR135W, strain CKS1, stronger effect = lower value 0.957 | locus YBR136W, strain MEC1, stronger effect = lower value 0.961 | locus YBR160W, strain CDC28, stronger effect = lower value 0.952 | locus YDL017W, strain CDC7, stronger effect = lower value 0.959 | locus YDL028C, strain MPS1, stronger effect = lower value 0.965 | [1] 0.971 | locus YDL108W, strain KIN28, stronger effect = lower value 0.96 | locus YDL132W, strain cdc53, stronger effect = lower value 0.961 | locus YDL214C, strain PRR2, stronger effect = lower value 0.965 | locus YDR052C, strain DBF4, stronger effect = lower value 0.965 | locus YDR054C, strain cdc34, stronger effect = lower value 0.957 | locus YDR226W, strain ADK1, stronger effect = lower value 0.951 | locus YDR477W, strain SNF1, stronger effect = lower value 0.941 | locus YER123W, strain YCK3, stronger effect = lower value 0.928 | locus YER133W, strain GLC7, stronger effect = lower value 0.927 | locus YFL009W, strain cdc4, stronger effect = lower value 0.975 | locus YFL029C, strain CAK1, stronger effect = lower value 0.952 | locus YFR003C, strain YPI1, stronger effect = lower value 0.96 | locus YFR019W, strain FAB1, stronger effect = lower value 0.965 | locus YFR028C, strain CDC14, stronger effect = lower value 0.952 | locus YGR040W, strain KSS1, stronger effect = lower value 0.928 | locus YGR052W, strain FMP48, stronger effect = lower value 1.05 | locus YGR092W, strain DBF2, stronger effect = lower value 0.89 | [2] 1.03 | locus YHR079C, strain IRE1, stronger effect = lower value 0.953 | locus YHR082C, strain KSP1, stronger effect = lower value 1.02 | locus YHR205W, strain SCH9, stronger effect = lower value 0.997 | locus YIL147C, strain SLN1, stronger effect = lower value 0.962 | locus YJL095W, strain BCK1, stronger effect = lower value 0.982 | locus YJL128C, strain PBS2, stronger effect = lower value 0.963 | locus YJL157C, strain FAR1, stronger effect = lower value 0.938 | locus YJR016C, strain ILV3, stronger effect = lower value 0.985 | locus YJR066W, strain TOR1 (second series), stronger effect = lower value 0.95 | locus YJR066W, strain TOR1, stronger effect = lower value 0.993 | locus YKL048C, strain ELM1, stronger effect = lower value 0.966 | locus YKL067W, strain YNK1, stronger effect = lower value 0.951 | locus YKL101W, strain HSL1, stronger effect = lower value 0.961 | locus YKL193C, strain SDS22, stronger effect = lower value 0.958 | locus YKL203C, strain TOR2, stronger effect = lower value 1 | locus YLR113W, strain HOG1, stronger effect = lower value 0.92 | locus YLR133W, strain CKI1, stronger effect = lower value 0.962 | locus YLR403W, strain SFP1, stronger effect = lower value 1.01 | locus YML070W, strain DAK1, stronger effect = lower value 0.929 | locus YMR001C, strain CDC5, stronger effect = lower value 0.964 | locus YMR205C, strain PFK2 (second series), stronger effect = lower value 0.963 | locus YMR277W, strain FCP1, stronger effect = lower value 0.961 | locus YNL006W, strain LST8, stronger effect = lower value 0.969 | locus YNL020C, strain ARK1, stronger effect = lower value 0.954 | locus YNL161W, strain CBK1, stronger effect = lower value 0.952 | locus YNL183C, strain NPR1, stronger effect = lower value 0.97 | locus YNL207W, strain RIO2, stronger effect = lower value 0.945 | locus YNL222W, strain SSU72, stronger effect = lower value 0.951 | locus YNL307C, strain MCK1 (second series), stronger effect = lower value 0.952 | locus YOL078W, strain AVO1, stronger effect = lower value 0.96 | locus YOL136C, strain PFK27, stronger effect = lower value 0.956 | locus YOR061W, strain CKA2, stronger effect = lower value 0.963 | locus YOR119C, strain RIO1, stronger effect = lower value 0.984 | locus YOR231W, strain MKK1, stronger effect = lower value 0.921 | locus YOR329C, strain SCD5, stronger effect = lower value 0.966 | locus YPL031C, strain PHO85, stronger effect = lower value 0.927 | locus YPL153C, strain RAD53, stronger effect = lower value 0.925 | locus YPL204W, strain HRR25, stronger effect = lower value 0.951 | locus YPL209C, strain IPL1, stronger effect = lower value 0.954 | locus YPL256C, strain CLN2, stronger effect = lower value 0.939 | locus YPR025C, strain CCL1, stronger effect = lower value 0.963 | locus YPR106W, strain ISR1, stronger effect = lower value 0.959 | locus YPR111W, strain DBF20, stronger effect = lower value 0.947 | strain NNK1, stronger effect = lower value 0.965 | strain TSCII, stronger effect = lower value 0.951

CSc1c(C#N)c(-c2cccs2)nn1C
inactive: locus YAL013W, strain DEP1, stronger effect = lower value 0.934 | locus YBR229C, strain ROT2, stronger effect = lower value 0.935 | [1] 0.934 | locus YDR150W, strain NUM1, stronger effect = lower value 0.86 | locus YEL061C, strain CIN8, stronger effect = lower value 0.924 | locus YJL187C, strain SWE1, stronger effect = lower value 1.02 | locus YJR043C, strain POL32, stronger effect = lower value 0.978 | locus YLR039C, strain RIC1, stronger effect = lower value 0.87 | locus YLR085C, strain ARP6, stronger effect = lower value 0.784 | locus YLR262C, strain YPT6, stronger effect = lower value 0.879 | locus YML094W, strain GIM5, stronger effect = lower value 0.911 | locus YMR219W, strain ESC1, stronger effect = lower value 0.945 | locus YMR263W, strain SAP30, stronger effect = lower value 0.949 | [3] 0.983 | locus YNL153C, strain GIM3, stronger effect = lower value 0.959 | locus YPL055C, strain LGE1, stronger effect = lower value 0.917 | locus YPL241C, strain CIN2, stronger effect = lower value 0.886
active: locus YGR078C, strain PAC10, stronger effect = lower value 0.913 | [2] 0.505 | locus YHR087W, strain rtc3, stronger effect = lower value 0.898 | locus YJR075W, strain HOC1, stronger effect = lower value 0.89 | locus YLR058C, strain SHM2 (second series), stronger effect = lower value 0.92 | locus YNL298W, strain CLA4 (second series), stronger effect = lower value 0.804 | locus YNL322C, strain KRE1, stronger effect = lower value 0.931 | locus YNR030W, strain Alg12, stronger effect = lower value 0.859 | locus YPR135W, strain CTF4, stronger effect = lower value 0.509

NCC(CP(=O)(O)O)c1ccc(Cl)cc1 (stereo not drawn)
inactive: locus YAL040C, strain CLN3, stronger effect = lower value 1.04 | locus YCL061C, strain MRC1 (second series), stronger effect = lower value 0.978 | locus YDR363W, strain ESC2, stronger effect = lower value 0.99 | locus YER002W, strain NOP16, stronger effect = lower value 0.991 | locus YGR229C, strain SMI1, stronger effect = lower value 0.963 | [3] 0.995 | locus YNL128W, strain TEP1, stronger effect = lower value 0.987 | locus YNL175C, strain NOP13, stronger effect = lower value 0.986 | locus YNL197C, strain WHI3, stronger effect = lower value 0.998 | locus YNL224C, strain SQS1, stronger effect = lower value 1 | locus YOR083W, strain WHI5 (second series), stronger effect = lower value 0.98
